Values joined by “and” are separate entries in the source; they are usually repeats but may differ in a detail not shown here. Equal entries are not always repeated. Results filed as inconclusive are left out. Where a call stands in place of a potency, no number is given. The source holds several records for some structures; these can differ, active in one and inactive in another. Active and inactive are the calls of the source. Unless noted, calls follow the shape of the dose curve; as a rule, active = well fitted curve in the direction sought with a large enough effect in the repeat runs; inconclusive = weak or mixed curves; inactive = no such curve, though single readings can be large; an effect the other way counts as inactive or inconclusive.
Columns and labels:
[1] = qHTS assay to identify small molecule agonists of the hypoxia (HIF-1) signaling pathway - cell viability counter screen (AID 1224844; calls by dose curve; also: nearly all actives have a fitted effect of over 50% in size; also: potency is read from the fitted curve at half-maximal effect); settings: HRE-bla ME-180 viability, CellTiter-Glo luminescence, 17 h; series mostly up to 76.8 µM
In short: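 In this counter screen, HRE-bla ME-180 cell viability after 17 hrs of compound exposure at 37C was read by CellTiter-Glo luminescence, multiplexed with the beta-lactamase reporter measurement.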

[2] = qHTS assay to identify small molecule agonists of H2AX (AID 1224845; active = well fitted activation curve with a large enough effect in the signal ratio in the repeat runs, not every such curve was filed as active; the % refers to the signal ratio; also: potency is read from the fitted curve at half-maximal effect); settings: CHO-K1 phospho-H2AX Ser139 HTRF, 3 h; series mostly up to 154 µM
In short: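 Wild-type CHO-K1 cells, plated overnight, exposed 3hr at 37C to 15 concentrations (0.76% DMSO final). Lysed, then HTRF anti-pH2AX (S139) cryptate and anti-H2AX-d2 antibodies, 24 hr room temperature; 665/620 nm emission read.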

[3] = qHTS assay to identify small molecule agonists of the hypoxia (HIF-1) signaling pathway (AID 1224846; active = well fitted activation curve with a large enough effect in the signal ratio in the repeat runs, not every such curve was filed as active; the % refers to the signal ratio); settings: HRE-bla ME-180 cells, beta-lactamase ratio, 17 h; series mostly up to 76.8 µM
In short: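 ME-180 HRE-bla reporter cells; compounds in DMSO, 17 h at 37C; read-out beta-lactamase via CCF4-AM FRET.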

[4] = qHTS RealTime-Glo MT Cell Viability Assay in HepG2 cells - 24 hour (AID 1224867); settings: RealTime-Glo luminescence; series mostly up to 76.8 µM; also: nearly all actives have a fitted effect of over 50% in size; also: potency is read from the fitted curve at half-maximal effect
In short: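 Cells + NanoLuc/prosubstrate dispensed (600 cells/well) → 5 h at 37 C/5% CO2 → compounds in DMSO transferred → 40 h incubation at 37 C, luminescence read at 0, 8, 16, 24, 32, 40 h.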

[5] = qHTS RealTime-Glo MT Cell Viability Assay in HEK293 cells - 32 hour (AID 1224868); settings: RealTime-Glo luminescence; series mostly up to 76.8 µM; also: nearly all actives have a fitted effect of over 50% in size; also: potency is read from the fitted curve at half-maximal effect
In short: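 Tox21 10K qHTS, HEK293, 600 cells/well, RealTime-Glo reagent co-dispensed with cells; 5 h preincubation, compound by pintool, 37 C, luminescence at 0–40 h.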

[6] = A CellTox Green Cytotoxicity Assay to monitor cytotoxicity in HEK293 cells - 0 hour (AID 1224869); settings: CellTox Green fluorescence; series mostly up to 76.8 µM; also: nearly all actives have a fitted effect of over 50% in size; also: potency is read from the fitted curve at half-maximal effect
In short: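 Real-time, in one plate: 600 HEK293 cells/well with dead-cell DNA dye, pinned compound after 5 h, 37 C incubation over 40 h; viable cells give no appreciable fluorescence.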

[7] = qHTS assay to identify small molecule agonists of H2AX - cell viability counter screen (AID 1224847; calls by dose curve; also: nearly all actives have a fitted effect of over 30% in size; also: potency is read from the fitted curve at half-maximal effect); settings: CHO-K1 viability, CellTiter-Glo luminescence, 3 h; series mostly up to 154 µM
In short: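 CHO-K1 cells plated overnight at 37C, then exposed 3 h at 37C to compounds at 15 concentrations (0.76% DMSO final). Viability by CellTiter-Glo luminescence after 30 min at room temperature.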

[8] = qHTS assay to identify small molecule antagonists of the estrogen related receptor (ERR) signaling pathway from Tox21 library (AID 1224848); settings: ERR reporter cell line, luciferase antagonist mode, 18 h; series mostly up to 92.4 µM; also: nearly all actives have a fitted effect of over 50% in size; also: potency is read from the fitted curve at half-maximal effect
In short: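 Compounds dissolved in DMSO are pin-transferred onto ERR reporter cells (2,000 per well) that have settled for 6 h at 37 C. Plates then incubate 18 h at 37 C before ONE-Glo luciferase reagent and a luminescence read 30 min later.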

[9] = qHTS assay to identify small molecule agonists of the estrogen related receptor (ERR) signaling pathway from Tox21 library (AID 1224849; calls by dose curve; also: nearly all actives have a fitted effect of over 15% in size); settings: ERR reporter cell line, ONE-Glo luciferase, 18 h; at 92.4 µM (top of the series) unless noted
In short: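 Luciferase activity in ERR pathway reporter cells served as the agonist readout; exposure lasted 18 h at 37 C, with ONE-Glo detection after 30 min at room temperature.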

[10] = qHTS RealTime-Glo MT Cell Viability Assay in HepG2 cells - 40 hour (AID 1224870); settings: RealTime-Glo luminescence; series mostly up to 76.8 µM; also: nearly all actives have a fitted effect of over 50% in size; also: potency is read from the fitted curve at half-maximal effect
In short: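 HepG2 cells (600/well) mixed with RealTime-Glo MT reagent, settled 5 h at 37 C/5% CO2 before compound addition. Nonlytic NanoLuc luminescence from viable-cell prosubstrate reduction read repeatedly during 40 h treatment at 37 C.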

SMILES	Potency [1]	Potency [2]	Potency [3]	Potency [4]	Potency [5]	Potency [6]	Potency [7]	Potency [8]	activity change, positive = activation [9]	Potency [10]
CSC1=N[C@@](C)(c2ccccc2)C(=O)N1Nc1ccccc1	inactive	inactive	inactive	inactive	inactive	inactive				
COC(=O)N(OC)c1ccccc1COc1ccn(-c2ccc(Cl)cc2)n1	inactive	inactive		inactive	21.9 µM (active)	inactive	1.27 µM (active)	137 nM (active)	-52.1% (inactive)	inactive
COC(=O)/C=C(\C)OP(=O)(OC)OC	inactive	inactive		inactive	inactive		inactive		-31.3% (inactive)	inactive
N#CCCl	inactive	inactive	inactive	inactive						inactive
COP(=S)(OC)Oc1ccc([N+](=O)[O-])c(C)c1	inactive	inactive		inactive	inactive	inactive	inactive		-19.2% (inactive)	inactive
CCCCCCCCCCCCCCn1cc[n+](C)c1	24.6 µM (active) and 43.2 µM (active) and inactive	inactive		24.6 µM (active) and 48.5 µM (active) and inactive	8.72 µM (active) and 4.32 µM (active)	inactive	12.7 µM (active) and 22.3 µM (active)	1.73 µM (active) and 1.35 µM (active)	-74.5% (inactive) and -73.1% (inactive) and -26.1% (inactive)	21.9 µM (active) and 34.3 µM (active) and inactive
Cc1c([N+](=O)[O-])cc2c(c1[N+](=O)[O-])C(C)(C)CC2(C)C	inactive	inactive	inactive	inactive	inactive				-30.3% (inactive)	inactive
CN1C(=O)[C@@H](NC(=O)c2cc3ccccc3[nH]2)N=C(c2ccccc2)c2ccccc21	inactive	inactive			inactive		inactive		-21.2% [at 42.5 µM] (inactive)	
CCC[CH2][Sn]([CH2]CCC)([CH2]CCC)[CH2]CCC	11 µM (active)	8000 nM (active)		6.16 µM (active)	8.71 µM (active)	49000 nM (active)	14.2 µM (active)	13700 nM (active)	-63.4% (inactive)	4900 nM (active)
C=CCOC(=O)c1ccccc1N	inactive	inactive	inactive	inactive	inactive	inactive			-28.9% (inactive)	inactive
CCC[CH2][Sn]([CH2]CCC)([O]C(C)=O)[O]C(C)=O	0.986 µM (active)	906 nM (active)		0.278 µM (active)	0.0783 µM (active)	inactive	inactive	61.7 nM (active)	-79.9% (inactive)	
O=C1C[C@@H]2OCC=C3CN4CC[C@]56c7ccccc7N1[C@H]5[C@H]2[C@H]3C[C@H]46	inactive	inactive		inactive		inactive	inactive	inactive	-3.01% [at 42.5 µM] (inactive)	inactive
c1ccc2c(c1)cc1ccc3cccc4ccc2c1c34	inactive	inactive		inactive	inactive	inactive	inactive	inactive	61.3% (active)	inactive
Oc1cc(Cl)c(Cl)c(Cl)c1Cl	inactive	inactive		inactive	47.8 µM (active)	inactive	49.3 µM (active)	26700 nM (active)	-60.7% (inactive)	inactive
CC(=O)[O][Pb]([c]1ccccc1)([c]1ccccc1)[c]1ccccc1	1.38 µM (active)	800 nM (active)		1.1 µM (active)	0.49 µM (active)	inactive	25.3 µM (active)	545 nM (active)	-77.1% (inactive)	871 nM (active)
CC(C)C(Nc1ccc(C(F)(F)F)cc1Cl)C(=O)OC(C#N)c1cccc(Oc2ccccc2)c1 (centres undefined)	inactive	inactive		inactive	inactive	inactive	inactive			inactive
COc1ccc2c(c1OC)C(=O)O[C@@H]2[C@H]1c2cc3c(cc2CCN1C)OCO3	inactive	inactive		inactive	inactive		inactive			inactive
CCN(CC)C(=S)S	19.7 µM (active) and 8.66 µM (active) and 9.77 µM (active)	inactive		inactive and 21.9 µM (active)	24.8 µM (active) and 4.87 µM (active) and 11 µM (active)	inactive	inactive			inactive and 21.9 µM (active)
CCCCn1cc[n+](C)c1.[Cl][Fe-]([Cl])([Cl])[Cl]	inactive		inactive	inactive	inactive	inactive	inactive			inactive
C=Cc1cccc(CCl)c1	inactive	inactive		inactive	inactive		inactive			inactive
C=CC(=O)[O][Sn]([CH2]CCC)([CH2]CCC)[CH2]CCC	0.977 µM (active)			0.436 µM (active)	0.389 µM (active)	inactive	1.42 µM (active)	1370 nM (active)	-66.8% (inactive)	389 nM (active)
CN1[C@@H]2CC[C@H]1CC(O)C2 (some centres undefined)	inactive	inactive		inactive	inactive	inactive	inactive			inactive

Reference: PubChem BioAssay (Tox21)
